Laboratory results reported in the supplement of paper PMC6522484.
± gives the standard deviation of the averaged measurements.

Assays:
DLD1 [1] = assay: cell viability (CellTiter-Glo) relative to plate median (fraction of plate median); higher = more viable cells; settings: 5 µM; treatment time 24 h; reporter: 7TFP
In short: (§1)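 After seeding in 384-well plates, colorectal cancer cell lines carrying stable lentiviral TCF/Wnt firefly luciferase reporters (7TFP or TCF4/Wnt) were left 24 h. Library compounds were then added at a final 5 µM for 24 h. A Tecan F500 reader measured firefly luciferase or CellTiterGlo luminescence on parallel plates, with each well normalised to the plate median by webcellHTS2 (additive, no log transformation), and two independent replicates averaged.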

HCT116 = assay: as above; settings: 5 µM; treatment time 24 h; reporter: TCF4/Wnt
In short: as §1

SW480 [2] = assay: as above; settings: 5 µM; treatment time 24 h; reporter: 7TFP
In short: as §1

DLD1 [3] = assay: TCF/Wnt firefly luciferase reporter signal relative to plate median (fraction of plate median); higher = higher Wnt reporter signal; settings: 5 µM; treatment time 24 h; reporter: 7TFP
In short: as §1

SW480 [4] = assay: as above; settings: 5 µM; treatment time 24 h; reporter: 7TFP
In short: as §1

In the case of `Nc1nc(/C(=C/CC(=O)O)C(=O)N[C@@H]2C(=O)N3C(C(=O)O)=CCS[C@H]23)cs1`, the cell viability (DLD1 [1]) is reported as 0.988 ± 0.06, the cell viability (HCT116) is reported as 1.03 ± 0.021 and the cell viability (SW480 [2]) is reported as 0.985 ± 0.0042. The “TCF/Wnt firefly luciferase reporter signal” value (DLD1 [3]) was 1.13 ± 0.22 and the “TCF/Wnt firefly luciferase reporter signal” value (SW480 [4]) was 1.01 ± 0.052.

`CC[C@H](C)C(=O)O[C@H]1C[C@H](O)C=C2C=C[C@H](C)[C@H](CC[C@@H](O)C[C@@H](O)CC(=O)O)[C@H]21` showed a cell viability (DLD1 [1]) of 1.03 ± 0.014, a cell viability (HCT116) of 1.02 ± 0.028 and a cell viability (SW480 [2]) of 0.989 ± 0.0028. The “TCF/Wnt firefly luciferase reporter signal” value (DLD1 [3]) was 1.04 ± 0.076 and the “TCF/Wnt firefly luciferase reporter signal” value (SW480 [4]) was 0.928 ± 0.16.

With `Cc1c(N(C)CS(=O)(=O)O)c(=O)n(-c2ccccc2)n1C` the cell viability (DLD1 [1]) was 1.04 ± 0.014, the cell viability (HCT116) was 0.968 ± 0.035 and the cell viability (SW480 [2]) was 1.06 ± 0.085. The “TCF/Wnt firefly luciferase reporter signal” value (DLD1 [3]) was 0.969 ± 0.059 and the “TCF/Wnt firefly luciferase reporter signal” value (SW480 [4]) was 1.04 ± 0.059.
